Assay results taken from the supplement of paper PMC10646978.
± gives the standard deviation.

Tests used:
Details in all cases: modulator concentration 10 µM
[1] = test system: RAW-Dual (murine macrophage reporter line); assay: NF-kB reporter (SEAP) activity fold change vs agonist alone; higher = enhanced NF-kB activity
Method in brief: (§1)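 RAW-Dual murine macrophage reporter cells were seeded at 50 000 per well in 384-well plates and pre-incubated 1 hour at 37 °C with compound pin-transferred to 10 μM final. After 1 hour, a PRR agonist was added and cells incubated overnight. Supernatant NF-κB (SEAP, QUANTI-Blue, 620 nm absorbance) and IRF (Lucia luciferase, QUANTI-Luc, luminescence) signals were divided by the mean agonist-only control on the same plate to give fold change. Two replicate plates were averaged, with errors by propagation.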

[2] = test system: RAW-Dual (murine macrophage reporter line); assay: IRF reporter (Lucia luciferase) activity fold change vs agonist alone; higher = enhanced IRF activity
Method in brief: as §1

[3] = test system: RAW-Dual (murine macrophage reporter line); assay: viability score (confluency relative to resting cells, overnight) (fraction); higher = more viable, active = viable (0.7 or more)
Method in brief: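 Overnight exposure to 10 μM final compound was carried out on RAW-Dual macrophages in 384-well plates. IncuCyte software generated two confluency masks over all wells imaged with IncuCyte. The viability score gives confluency in relation to resting cells. A compound met the cutoff if each mask exceeded 70% of resting cells.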

[4] = agonist: CpG ODN 1826 0.5 ug/mL

Structure (SMILES) | NF-kB reporter [1, 4] | NF-kB reporter ([1]; agonist: LPS 0.1 ug/mL) | NF-kB reporter ([1]; agonist: MPLA […]) | IRF reporter ([2]; agonist: 3'3'-cGAMP 10 ug/mL) | IRF reporter ([2]; agonist: LPS 0.1 ug/mL) | IRF reporter ([2]; agonist: MPLA […]) | viability score [3]
CC(=O)Nc1ccc(NC(=S)NC(=O)C=Cc2ccc(Cl)cc2)cc1 | 1.08 ± 0.069 | 1.09 ± 0.096 | 0.946 ± 0.025 | 0.838 ± 0.089 | 0.932 ± 0.1 | 0.787 ± 0.22 | 0.991 (active)
O=C(Nc1cc(C(F)(F)F)cc(C(F)(F)F)c1)c1c(F)cccc1F | 0.953 ± 0.099 | 1.07 ± 0.075 | 0.911 ± 0.069 | 0.987 ± 0.07 | 1.29 ± 0.14 | 1.07 ± 0.072 | 1.01 (active)
COc1cc2nc(N3CCN(C(=O)c4ccco4)CC3)nc(N)c2cc1OC.Cl | 0.888 ± 0.21 | 1.12 ± 0.056 | 0.953 ± 0.079 | 0.9 ± 0.032 | 1.22 ± 0.14 | 1.33 ± 0.2 | 1 (active)
COC(=O)[C@]12CCC(C)(C)C[C@H]1[C@H]1C(=O)C=C3[C@@]4(C)C=C(C#N)C(=O)C(C)(C)[C@@H]4CC[C@@]3(C)[C@]1(C)CC2 | 0.0752 ± 0.0037 | 0.294 ± 0.025 | 0.937 ± 0.086 | 0.0972 ± 0.012 | 0.571 ± 0.071 | 0.585 ± 0.14 | 0.246 (inactive)
O=C(NCCC(CCO)c1ccccc1)c1cccc(Cl)c1 (configuration not stated) | 1.11 ± 0.068 | 1.02 ± 0.082 | 0.946 ± 0.025 | 0.748 ± 0.027 | 0.967 ± 0.051 | 0.984 ± 0.096 | 1 (active)
NS(=O)(=O)c1ccc(C(=O)O)cc1 | 0.892 ± 0.066 | 0.94 ± 0.096 | 1.06 ± 0.096 | 1.01 ± 0.054 | 1.01 ± 0.18 | 1 ± 0.31 | 0.994 (active)
CCOC(=O)C1=C(C)NC(C)=C(C(=O)OC)C1c1ccccc1 (configuration not stated) | 0.884 ± 0.1 | 0.831 ± 0.057 | 1.63 ± 0.059 | 0.609 ± 0.085 | 0.896 ± 0.037 | 0.79 ± 0.06 | 0.946 (active)
O=S(=O)(NN=Cc1c[nH]c2ccccc12)c1ccc(Cl)cc1 | 0.627 ± 0.053 | 0.619 ± 0.029 | 0.844 ± 0.078 | 0.0905 ± 0.0084 | 1.32 ± 0.11 | 1.31 ± 0.13 | 0.962 (active)
COC(CNC(=O)CSc1ccc(F)cc1)c1ccc(C)s1 (configuration not stated) | 1.07 ± 0.33 | 1.1 ± 0.067 | 1.05 ± 0.067 | 0.898 ± 0.03 | 1.06 ± 0.16 | 1.11 ± 0.1 | 0.985 (active)
O=C(Nc1c(Cl)cncc1Cl)c1ccc(OC(F)F)c(OCC2CC2)c1 | 2.48 ± 0.36 | 1.99 ± 0.17 | 1.44 ± 0.1 | 0.804 ± 0.025 | 0.908 ± 0.094 | 1.24 ± 0.22 | 0.968 (active)
Cl.N=C(N)NCCC[C@H](N)C(=O)O | 1.12 ± 0.27 | 0.995 ± 0.08 | 1.03 ± 0.081 | 0.896 ± 0.036 | 1.38 ± 0.15 | 1.2 ± 0.23 | 1.01 (active)
Cc1[nH]c(=O)c(C#N)cc1-c1ccncc1 | 1.34 ± 0.19 | 1.26 ± 0.28 | 2.34 ± 1.3 | 0.895 ± 0.027 | 1.31 ± 0.15 | 1.34 ± 0.2 | 0.99 (active)
O=C(NCCC(CCO)c1ccccc1)c1cccc(Br)c1 (configuration not stated) | 0.731 ± 0.033 | 1.03 ± 0.093 | 0.988 ± 0.053 | 0.653 ± 0.031 | 0.927 ± 0.18 | 0.958 ± 0.35 | 0.996 (active)
CC1CCC2C(C)(CO)C(O)CCC2(C)C12CCC(CO)(CCO)O2 (configuration not stated) | 0.983 ± 0.073 | 0.945 ± 0.049 | 1.02 ± 0.033 | 0.99 ± 0.11 | 0.949 ± 0.048 | 0.952 ± 0.076 | 1 (active)
COc1cc2nc(N3CCN(C(=O)c4ccco4)CC3)nc(N)c2cc1OC [Prestw-947] | 0.258 ± 0.041 | 1.09 ± 0.083 | 1.14 ± 0.11 | 1.59 ± 0.049 | 1.28 ± 0.18 | 1.48 ± 0.33 | 0.971 (active)
Cc1ccc(-n2nc(C(C)(C)C)cc2NC(=O)Nc2ccc(OCCN3CCOCC3)c3ccccc23)cc1 | 0.68 ± 0.13 | 0.658 ± 0.052 | 0.784 ± 0.077 | 1.19 ± 0.058 | 0.741 ± 0.14 | 0.844 ± 0.1 | 1.02 (active)
CC(C)CN(C[C@@H](O)[C@H](Cc1ccccc1)NC(=O)O[C@H]1CO[C@H]2OCC[C@H]21)S(=O)(=O)c1ccc(N)cc1.CCO | 1.7 ± 0.13 | 1.11 ± 0.063 | 1.7 ± 0.042 | 0.998 ± 0.056 | 0.982 ± 0.12 | 1 ± 0.081 | 0.996 (active)
COc1cc(O)c(C(=O)Nc2nc(C(=O)NCCN(C(C)C)C(C)C)cs2)cc1OC.Cl.O.O.O | 1.01 ± 0.098 | 0.966 ± 0.13 | 0.968 ± 0.022 | 0.96 ± 0.064 | 1 ± 0.11 | 1.05 ± 0.18 | 0.997 (active)
CN(C)CCCNc1cc(C(C)(C)C)nc2c(-c3ccccc3)cnn12 | 0.172 ± 0.017 | 0.13 ± 0.012 | 1.23 ± 0.18 | 0.0482 ± 0.0069 | 0.0973 ± 0.0058 | 0.712 ± 0.34 | 0.0497 (inactive)
CC(C)NCC(O)COc1cccc2ccccc12 (configuration not stated) [Prestw-1075] | 1.02 ± 0.064 | 0.92 ± 0.11 | 1.05 ± 0.043 | 0.896 ± 0.032 | 0.929 ± 0.071 | 0.918 ± 0.09 | 0.985 (active)
COC(=O)[C@H](c1ccccc1Cl)N1CCc2sccc2C1.O=S(=O)(O)O | 0.811 ± 0.21 | 0.993 ± 0.28 | 1.06 ± 0.12 | 1.11 ± 0.081 | 1.02 ± 0.29 | 0.955 ± 0.22 | 0.954 (active)
O=C(NCCO)c1cc(C(=O)NCCO)cc(C(=O)NCCO)c1 | 0.964 ± 0.065 | 1.05 ± 0.064 | 0.923 ± 0.054 | 0.981 ± 0.043 | 1.36 ± 0.099 | 1.18 ± 0.29 | 1.01 (active)
CCOC(=O)C1=C(CC)OC(N)=C(C#N)C1c1cccc(Oc2ccc(Cl)cc2)c1 (configuration not stated) | 0.746 ± 0.058 | 0.662 ± 0.05 | 0.769 ± 0.073 | 0.281 ± 0.0095 | 1.13 ± 0.18 | 1.12 ± 0.2 | 0.972 (active)
O=C(NCCCO)C(=O)Nc1ccccc1F | 0.815 ± 0.07 | 0.894 ± 0.045 | 1 ± 0.099 | 0.968 ± 0.062 | 1.39 ± 0.08 | 1.46 ± 0.14 | 1 (active)
CCOC(=O)C1=C(C)OC(N)=C(C#N)C1c1cc(C)c(OC)cc1C (configuration not stated) | 0.925 ± 0.073 | 1.01 ± 0.11 | 0.898 ± 0.056 | 0.66 ± 0.11 | 0.987 ± 0.089 | 0.935 ± 0.17 | 1 (active)
O=C(C=Cc1cccc([N+](=O)[O-])c1)NCCc1ccccc1 | 1.01 ± 0.17 | 1 ± 0.12 | 0.948 ± 0.12 | 0.963 ± 0.048 | 1.27 ± 0.24 | 1.32 ± 0.24 | 0.99 (active)
